BAZ2B block: qHTS Assay for Inhibitors of BAZ2B. AlphaScreen BAZ2B-H3K14Ac peptide displacement. AID 504333, 2011. Potency, µM (top dose mostly 114 µM), for the others: top-dose activity change, negative = inhibition, hits mostly inhibitors. Bromodomain adjacent to zinc finger domain protein 2B (Homo sapiens), Q9UIF8. 360,000 compounds, 4.4% hits; also: % is scaled to controls: 0 for no effect and ±100 for the full control effect; nearly all actives have a fitted effect of over 60% in size
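Protein-peptide AlphaScreen: BAZ2B 50 nM, b-H3K14Ac 50 nM, 1x PBS pH 7.4 + 0.01% Tween-20. Preincubation 30 min RT; cpd 30 min RT (top 110 uM); beads 20 min RT, light-protected.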
Sfp inh: qHTS Assay for Inhibitors of Bacillus subtilis Sfp phosphopantetheinyl transferase (PPTase). AID 1490, 2009. 4'-phosphopantetheinyl transferase ffp (Bacillus subtilis), Q9F4F7. Biochemical Sfp PPTase activity, qHTS. Potency, µM, for inactives: largest response in the series, negative = inhibition, hits mostly inhibitors. 310,000 compounds, 3.5% hits;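 also: the enzyme is Sfp with the accession as filed and its product quenches rhodamine fluorescence; 0% = enzyme reaction without inhibitor and -100% = no enzyme wells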
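Reaction rates are the 30-min fluorescence difference (ex 525, em 598 nm) in wells containing 15 nM Sfp, 5 uM rhodamine-CoA and 12.5 uM BHQ-2-YbbR at pH 7.6 with 10 mM MgCl2.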
PLK1 PBD block: qHTS for Inhibitors of PLK1-PDB (polo-like kinase 1 - polo-box domain): Primary Screen; Serine/threonine-protein kinase PLK1 (Homo sapiens), P53350; Plk1 PBD binding of FITC phosphopeptide, fluorescence polarization; Potency, µM, inactives show max response, negative = inhibition, actives largely listed as inhibitors; 360,000 compounds, 2.8% hits; also: series mostly up to about 57 µM; % is scaled to controls: 0 for no effect and ±100 for the full control effect; nearly all actives have a fitted effect of over 65% in size
Target sequence (P53350 whole entry, looked up, the tested form may be a part): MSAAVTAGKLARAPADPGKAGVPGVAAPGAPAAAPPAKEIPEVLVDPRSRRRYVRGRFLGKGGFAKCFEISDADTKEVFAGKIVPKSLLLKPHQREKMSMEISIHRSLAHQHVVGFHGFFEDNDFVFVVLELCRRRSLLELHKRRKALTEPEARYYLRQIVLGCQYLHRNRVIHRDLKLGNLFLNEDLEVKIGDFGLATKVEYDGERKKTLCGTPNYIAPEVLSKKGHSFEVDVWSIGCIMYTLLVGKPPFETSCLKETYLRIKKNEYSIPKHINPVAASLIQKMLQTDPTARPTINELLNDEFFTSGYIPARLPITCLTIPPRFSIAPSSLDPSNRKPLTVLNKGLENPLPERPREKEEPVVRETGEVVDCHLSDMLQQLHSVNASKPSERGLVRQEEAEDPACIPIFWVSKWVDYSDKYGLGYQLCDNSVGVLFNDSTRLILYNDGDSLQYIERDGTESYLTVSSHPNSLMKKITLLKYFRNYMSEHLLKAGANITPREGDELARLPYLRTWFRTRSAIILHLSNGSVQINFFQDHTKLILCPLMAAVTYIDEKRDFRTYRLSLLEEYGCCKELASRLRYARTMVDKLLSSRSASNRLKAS
HP1b chromo inh: HTS for Inhibitors of HP1-beta Chromodomain Interactions with Methylated Histone Tails | 390,000 compounds, 0.56% hits | Chromobox protein homolog 1 (Homo sapiens), P83916 | Potency, µM (titrated, usually from 114 µM), for the others: top-dose activity change, negative = inhibition, actives largely listed as inhibitors | AlphaScreen HP1-beta / biotin-H3K9me3 peptide binding; also: nearly all actives have a fitted effect of over 70% in size
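AlphaScreen: HP1-beta (50 nM) preformed 30 min with biotin-H3(1-18)K9me3 peptide (50 nM) in PBS pH 7.4, 0.01% Tween-20. Compound added for 30 min at RT, then streptavidin donor/nickel chelate acceptor beads (10 ug/mL) for 30 min.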
JMJD2A Tudor inh: qHTS Assay for Inhibitors of JMJD2A-Tudor Domain; Lysine-specific demethylase 4A (Homo sapiens), O75164; AlphaScreen JMJD2A-Tudor / H3K4me3 peptide binding; Potency, µM (top dose mostly 114 µM), inactives show top-dose activity change, negative = inhibition, hits mostly inhibitors; 390,000 compounds, 4.4% hits; AID 504339, 2011; also: % is scaled to controls: 0 for no effect and ±100 for the full control effect; nearly all actives have a fitted effect of over 50% in size
G9a block: qHTS Assay for Inhibitors of Histone Lysine Methyltransferase G9a; AID 504332, 2011; 350,000 compounds, 8.8% hits; Potency, µM (top dose mostly 102 µM), for inactives: at the highest dose activity, negative = inhibition, usual class: inhibitors; G9a H3K9 monomethylation, AlphaScreen, 2 h; Histone-lysine N-methyltransferase EHMT2 (Homo sapiens), Q96KQ7; also: % is scaled to controls: 0 for no effect and ±100 for the full control effect; nearly all actives have a fitted effect of over 75% in size
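Using a bead-based AlphaScreen, monomethylated H3K9 product from 2 h room-temperature reactions (G9a 20 nM, peptide 500 nM, SAM 20 uM) was detected with 0.5 ug/mL rabbit anti-H3K9me1 antibody.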
Starred values were filed as active, the others as inactive; ? = inconclusive; · = no result shown; ! = repeats disagree; [ ] = remark or other dose. A selection: hits, their analogues and other compounds. The true share with any hit is near 12%. Calls follow the shape of the dose curve; as a rule, active = well fitted curve in the direction sought with a large enough effect; inconclusive = small, poorly fitted or top-dose-only effect, or another doubt; inactive = no such curve, though single readings can be large; an effect the other way counts as inactive or inconclusive. Potency is read from the fitted curve at half-maximal effect.

SMILES	BAZ2B block	Sfp inh	PLK1 PBD block	HP1b chromo inh	JMJD2A Tudor inh	G9a block
Cc1cc(C)cc(NC(=S)N(Cc2ccc(Cl)cc2)Cc2ccc(C(=O)O)cc2)c1	?	-9%	-8%	20%	-23%	19%
O=C(Nc1cccc(Cl)c1N1CCOCC1)c1ccc(Br)o1	?	-2%	-4%	19%	-14%	27%
COc1cccc(/C=N/NC(=O)c2oc3nc(-c4ccccc4)cc(-c4ccco4)c3c2N)c1	-20%	-13%	3%	37%	-10%	32µM*
CCOC(=O)c1cc2oc(C)cc2n1CC(=O)OC1CCCCC1	?	79µM*	-9%	22%	-30%	?
O=C(Nc1ccccc1)c1ccc(CSc2ncccn2)cc1	45µM*	-3%	1%	15%	-5%	42%[0.501 µM]
Cc1cccc(C)c1NC(=S)NCCc1ccc(O)c(O)c1	-25%	50µM*	4%	-7%	-22%	25µM*
NS(=O)(=O)c1ccc(CCN2C(=O)CCC2=O)cc1	3%	16%	-1%	20%	1%	-4%
CCOc1cc(CNc2ccccc2)cc(Br)c1OCc1ccc(F)cc1	0%	?	-4%	62%	12%	74%[59 µM]
O=C(N1CCOCC1)C1(c2ccc(Cl)cc2)CCCC1	0%	4%	-6%	23%	-1%	7%[59 µM]
Cc1c2oc3c(C)ccc(C(=O)N[C@@H]4C(=O)N[C@@H](C(C)C)C(=O)N5CCC[C@@H]5C(=O)N(C)CC(=O)N(C)[C@@H](C(C)C)C(=O)O[C@H]4C)c3nc-2c(C(=O)N[C@@H]2C(=O)N[C@@H](C(C)C)C(=O)N3CCC[C@@H]3C(=O)N(C)CC(=O)N(C)[C@@H](C(C)C)C(=O)O[C@H]2C)c(N)c1=O	·	-9%	·	·	·	·
Cc1ccc(NC(=O)CSc2nc(-c3ccco3)nc3cc(=O)[nH]n23)c(Cl)c1	45µM*	?	-29%	26%	?	·
Cc1ccc(-n2c(-c3cc(-c4ccco4)[nH]n3)n[nH]c2=S)c(Br)c1	?	50µM*	-7%	-3%	-23%	5.6µM*
CC1Cc2cc(S(=O)(=O)NCCC(=O)NCc3ccc(F)cc3)ccc2N1C(=O)C1CC1 (centres undefined)	-6%	19%	17%	24%	4%	19%[59 µM]
Cc1occc(=O)c1OC(=O)Nc1ccccc1	?	-24%	-23%	5%	20µM*	?
CC(C)(C)OC(=O)N/N=C/c1ccc(N2CCOCC2)s1	-4%	-8%	0%	12%	-16%	16µM*
CN(CC(=O)Nc1cccc(F)c1)C(=O)CSc1ccccc1	?	·	15µM*	10%	-21%	?
Cc1ccc(NC(=O)C2(C)CCN2C2Cc3ccccc3C2)cc1 (centres undefined)	·	·	-7%	·	·	·
Cc1nnc(N/N=C/c2ccc(-c3ccccc3F)o2)n1N	-1%	45µM*	-16%	4%	-23%	40µM*
O=C(CCCc1nc2ccccc2s1)Nc1nccs1	-2%	45µM*	-25%	23%	-11%	40µM*
COc1ccc(-n2c(-c3ccc(C)cc3)n[nH]c2=S)cc1	-7%	89µM*	-3%	-1%	20µM*	4µM*
Cc1ncc(CO)c(CNc2ccc(Oc3ccccc3)cc2)c1O	?	7%	7%	?	?	71µM*
C[n+]1ccccc1C1CCCC/C1=N\NC(N)=S (centres undefined)	?	-6%	?	?	22µM*	16µM*
S=C(Nc1ccccc1)N1CCc2ccccc21	-6%	5%	-16%	11%	-25%	19%[0.501 µM]
CC(=O)N(C(C)=O)c1ncn(C)c1S(=O)(=O)Nc1ccccc1	·	·	2%	19%	-16%	·
S=c1nn[nH]c2ccccc12	·	·	27µM*	-13%	11µM*	·
SMILES	BAZ2B block	Sfp inh	PLK1 PBD block	HP1b chromo inh	JMJD2A Tudor inh	G9a block
COc1cc(/C=C2\C(=N)N3N=C(S(C)(=O)=O)SC3=NC2=O)ccc1OS(=O)(=O)c1ccccc1	50µM*	-6%	·	·	·	·
CCOc1ccc2c(c1)n(CO)c(=S)n2CO	0%	1%	-12%	6%	79µM*	2.2µM*
CCC(C)NC(=O)C1(NC(=O)Nc2ccccc2)CCCCC1 (centres undefined)	-4%	15%	11µM*	?	18µM*	7%
Cc1nn(-c2ccccc2)c2c1C(c1ccncc1)C(C#N)=C(N)O2 (centres undefined)	-8%	?	-11%	8%	-20%	16µM*
CSc1ccccc1C(=O)Nc1cc2c(cc1C(=O)O)OCCCO2	-27%	4%	30µM*	1%	22µM*	2.8µM*
Cc1cn([C@H]2C[C@H](O)[C@@H](/C=C/C(=O)NCc3ccc(N(C)C)cc3)O2)c(=O)[nH]c1=O	·	·	-7%	·	·	·
Cc1ccc(Cl)cc1N1CCN(C(=O)CN(c2ccccc2)S(=O)(=O)N(C)C)CC1	45µM*	-17%	-21%	6%	-12%[11.4 µM]	-9%
Cc1ccc([N+](=O)[O-])cc1NC(=S)NC(=O)CC(C)(C)C	-12%	4%	-17%	-8%	-35%	-37%
COc1ccc(C(=O)NCc2nnc(SCC(=O)Nc3nnc(C)s3)o2)cc1	0%	?	?	32%	-10%	35µM*
CCCN1C(=O)/C(=C/c2ccc(OCc3ccc(C(=O)O)cc3)c(OC)c2)NC1=S	·	·	-24%	16%	-29%	·
Cc1ccccc1N1CC(C(=O)Nc2nnc(SCCN3CCOCC3)s2)CC1=O (centres undefined)	-29%	-13%	-22%	36%	-28%	16µM*
CC1(C)CC(=O)C2=C(C1)OC(N)=C(C#N)C2c1ccc[nH]1 (centres undefined)	?	50µM*	?	?	?	?
COc1ccc(N2CCN(CCNC(=O)CCS(=O)(=O)c3cccc4nsnc34)CC2)cc1	?	-9%	·	·	·	45µM*
O=[N+]([O-])c1cccc2c[nH]nc12	·	-23%	·	·	·	·
O=c1[nH]c(CN2CCCCC2)ccc1O	·	·	-24%	·	·	·
CC(C)NCCCCOc1cccc(Br)c1	50µM*	-12%	19µM*	26%	35µM*	28µM*
NC(=O)c1csc(-c2ccc(CO)o2)n1	·	·	-5%	·	·	·
CN(C)c1ccc(/C=N/n2c(-c3ccccc3Br)n[nH]c2=S)cc1	?	56µM*	-20%	-19%	14µM*	0.71µM*
CCOC(=O)c1[nH]c(CN2CCN(c3ccc(OC)cc3)CC2)c(C(=O)OCC)c1C	14µM*	8%	-2%	45µM*	50µM*	22µM*
Cc1cccn2c(=O)nc(SCC(=O)NCc3ccc(F)cc3)nc12	-1%	·	-3%	9%	-18%	4%

Bioassay records: PubChem BioAssay, National Center for Advancing Translational Sciences (NCATS)
